Compound activity from PubChem.
TDP1 cell CPT – DT40-hTDP1 cell growth loss with CPT; Potency, µM (top dose mostly 46.2 µM), usual class: inhibitors; AID 686979; 12% of 420,000 active; chicken DT40 Tdp1-/-;hTDP1 cells + 20 nM CPT, ATP luminescence, 48 h; further: nearly all actives have a fitted effect of over 55% in size
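Chicken DT40 Tdp1-/- cells stably complemented with human TDP1 were seeded at 400 cells/well in medium containing 20 nM camptothecin, exposed to pin-transferred compounds, and grown at 37 °C for at least 48 hr. Viability was read as ATP luminescence.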
VP16 counter – counter-screen for ROR gamma inhibitors: Gal4-VP16 reporter; 3.5% of 310,000 active; AID 2546; Drosophila S2 Gal4-VP16 UAS-luciferase, luminescence, 20 h; Potency, µM (top dose mostly 53.6 µM), usual class: inhibitors;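 further: Gal4-VP16 expression switched on by copper sulfate through the metallothionein promoter; nearly all actives have a fitted effect of over 50% in size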
TDP1 cell noCPT – qHTS for Inhibitors of human tyrosyl-DNA phosphodiesterase 1 (TDP1): qHTS in cells in absence of CPT; AID 686978, 2013; DT40 Tdp1-/- hTDP1 cells, no CPT, ATP luminescence, 48 h; Potency, µM (highest dose often 46.2 µM), actives largely listed as inhibitors; 15% of 420,000 active; further: nearly all actives have a fitted effect of over 55% in size
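Readout: luminescence from CellTiter-Glo after 30 min in the dark at RT. Cells: DT40 Tdp1-/- with stable hTDP1, 400/well. Exposure: compounds alone, ≥48 hr, 37 °C.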
TDP1 inh – blocks human tyrosyl-DNA phosphodiesterase 1 | recombinant TDP1, AlphaScreen DNA substrate cleavage | 0.28% of 350,000 active | Potency, µM (highest dose often 130 µM), most hits filed as inhibitors | Q9NUW8 | AID 485290; further: nearly all actives have a fitted effect of over 40% in size
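Enzyme-compound mixtures sat 15 min at room temperature, followed by a 5 min reaction with 15 nM final substrate and 10 min with AlphaScreen beads. Recombinant human Tdp1 was used at 1 nM final.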
RORg inh – ROR gamma (mouse) transcription inhibition; Drosophila S2 Gal4-RORgamma UAS-luciferase reporter, 20 h; AID 2551; Potency, µM (top dose mostly 53.6 µM), most hits filed as inhibitors; P51450; 5.4% of 310,000 active; further: nearly all actives have a fitted effect of over 60% in size
Target sequence (P51450 whole entry, looked up, the tested form may be a part): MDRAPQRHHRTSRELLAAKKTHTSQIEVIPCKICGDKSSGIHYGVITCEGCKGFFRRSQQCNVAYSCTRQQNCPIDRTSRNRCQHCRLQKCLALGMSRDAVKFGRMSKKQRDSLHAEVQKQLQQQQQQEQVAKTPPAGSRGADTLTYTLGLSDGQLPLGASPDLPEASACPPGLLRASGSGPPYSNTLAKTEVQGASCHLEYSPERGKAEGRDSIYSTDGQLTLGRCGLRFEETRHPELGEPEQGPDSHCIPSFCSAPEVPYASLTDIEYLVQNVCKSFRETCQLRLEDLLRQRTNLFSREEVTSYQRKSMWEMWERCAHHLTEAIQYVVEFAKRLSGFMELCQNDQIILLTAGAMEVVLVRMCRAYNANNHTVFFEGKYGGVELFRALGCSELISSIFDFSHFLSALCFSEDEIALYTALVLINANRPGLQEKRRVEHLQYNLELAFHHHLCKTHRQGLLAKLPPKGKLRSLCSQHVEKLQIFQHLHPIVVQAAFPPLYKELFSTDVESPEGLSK
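In this cell-based reporter format, copper sulfate (700 uM final) drives Gal4–ROR gamma fusion expression from a metallothionein promoter in Drosophila Schneider cells; compounds preincubated 1 hr, reporter read after 20 hr at ambient temperature.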
Large screens that a line does not name were inactive. Sampled rows, rich in hits. Any-hit rate of the full collection: about 19%. The call rests on the fitted dose curve; in most records, active means well fitted curve in the direction sought with a large enough effect; inconclusive means small, poorly fitted or top-dose-only effect, or another doubt; inactive means no such curve, though single readings can be large; an effect the other way counts as inactive or inconclusive.

COc1ccc(CN(C)c2ccc(-c3nc(-c4ccccc4)no3)cc2[N+](=O)[O-])cc1	TDP1 cell CPT inconclusive, TDP1 cell noCPT inconclusive (no result: VP16 counter, RORg inh)
CCN(CC)c1ccc(CNc2nc3ccccc3n2CCN2CCCCC2)cc1	TDP1 cell CPT 4.61µM, VP16 counter inconclusive, TDP1 cell noCPT inconclusive, RORg inh 8.91µM
COc1ccccc1CNc1cc(-c2ccccc2OC)ncn1	TDP1 cell CPT 4.6µM, TDP1 cell noCPT 2.9µM (no result: TDP1 inh)
N#Cc1ccc(C(C(=O)NC2CCCCC2)n2c(=O)c(-c3ccco3)nc3ccccc32)cc1 (centres undefined)	TDP1 cell CPT 15µM, TDP1 cell noCPT 16µM (no result: VP16 counter, TDP1 inh, RORg inh)
Cc1ccc(S(=O)(=O)Cn2nnnc2C(CC(C)C)N2CCN(c3ccccc3)CC2)cc1 (centres undefined)	TDP1 cell CPT inconclusive, TDP1 cell noCPT inconclusive
COC(=O)c1cc(OC)c(OC)cc1NC(=O)c1c(-c2ccccc2Cl)noc1C	TDP1 cell CPT 18µM, TDP1 cell noCPT 13µM
CCCC(NC(=O)CCc1c(C)c2cc3c4c(oc3c(C)c2oc1=O)CCCC4)C(=O)O (centres undefined)	TDP1 cell CPT 11.6µM, RORg inh 0.794µM (no result: TDP1 inh)
CCC(=O)OC1(C(=O)CCl)[C@@H](C)C[C@H]2[C@@H]3CCC4=CC(=O)C=C[C@]4(C)[C@@]3(F)[C@@H](O)C[C@@]21C (some centres undefined)	none (no result: VP16 counter, TDP1 inh, RORg inh)
O=C(NCc1ccc(-c2nc3ccccc3s2)cc1)c1ccco1	none
Cc1cc(NC(=O)/C=C/c2cccc(F)c2)n(-c2nc3ccccc3[nH]2)n1	TDP1 cell CPT 23µM, VP16 counter 2.8µM, TDP1 cell noCPT 12µM, RORg inh 1.6µM
CCC1NC(=O)c2ccccc2N1c1cccc(Cl)c1 (centres undefined)	TDP1 cell CPT inconclusive, TDP1 cell noCPT 16µM (no result: VP16 counter, TDP1 inh, RORg inh)
Cc1cc(CNC[C@H]2O[C@@H](n3ccc(N)nc3=O)[C@H](O)[C@@H]2O)no1	none (no result: VP16 counter, TDP1 inh, RORg inh)
COCCn1c(-c2cccs2)nc2c(c(=O)c3ccccc3n2C)c1=O	none (no result: TDP1 cell CPT, TDP1 cell noCPT)
O=[N+]([O-])c1ccccc1S(=O)(=O)NC1CCCC1	none
O=C(NCC1CCCO1)C(c1ccco1)N(Cc1ccc(F)cc1)C(=O)CN1C(=O)c2ccccc2S1(=O)=O (centres undefined)	none
O=C(CCN1CCCCC1)c1ccc2c(c1)OCCO2	TDP1 cell CPT 21µM, VP16 counter 7.9µM, TDP1 cell noCPT 16µM, RORg inh 11µM
Cc1ccc(C)c2sc(N3CCN(C(=O)c4ccc([N+](=O)[O-])o4)CC3)nc12	TDP1 cell CPT 8.2µM, TDP1 cell noCPT inconclusive (no result: VP16 counter, RORg inh)
CCOC(=O)[C@]12CCC=C1N(Cc1ccc3c(c1)OCO3)C(=O)[C@H](CC(=O)NCC13CC4CC(CC(C4)C1)C3)C2	TDP1 cell CPT inconclusive, TDP1 cell noCPT 23µM (no result: VP16 counter, TDP1 inh, RORg inh)
O=C(CCSCc1cnn(-c2ccccc2)c1-n1cccc1)NCc1ccc(Cl)cc1	TDP1 cell CPT inconclusive, TDP1 cell noCPT inconclusive (no result: VP16 counter, RORg inh)
COC(=O)C1(C)CCCC2(C)C1CCC13OCC(CC21)C(O)(C(C)C)C3O (centres undefined)	none (no result: VP16 counter, TDP1 inh, RORg inh)
CCOc1ccc(NC(=O)C(=O)NCCN2CCN(S(=O)(=O)c3ccc(C)cc3)CC2)cc1	TDP1 cell CPT inconclusive, TDP1 cell noCPT 9.2µM
CCOC(=O)N=Nc1c(O)n(C)c2ccccc12	none
CCCCOc1ccc(CNC(=O)c2ccc(NC(=O)N3CCCCc4ccccc43)cc2)cc1	TDP1 cell CPT 18µM, TDP1 cell noCPT 26µM (no result: VP16 counter, RORg inh)
CCOc1ccc(-c2cc(-c3nc(-c4cc(OC)c(OC)c(OC)c4)no3)[nH]n2)cc1	TDP1 cell CPT 9.2µM, TDP1 cell noCPT 9.2µM (no result: VP16 counter, RORg inh)
CSCCC(NS(=O)(=O)c1ccc2c(c1)OCCO2)C(=O)N(C)Cc1ccccc1F (centres undefined)	TDP1 cell CPT inconclusive, TDP1 cell noCPT 21µM (no result: VP16 counter, RORg inh)
COc1cc(CNc2ccc(C(=O)O)cc2)cc(Br)c1OCC(=O)NC(C)(C)C	TDP1 cell noCPT inconclusive
COCCCn1c(SCc2ccccc2)nc2cc(OC)c(OC)cc2c1=N	TDP1 cell CPT 23µM, VP16 counter inconclusive, TDP1 cell noCPT inconclusive, RORg inh inconclusive
Cc1oc(-c2cccc(Br)c2)nc1CN1CCC(C(=O)NCCc2ccc(Cl)cc2)CC1	TDP1 cell noCPT inconclusive (no result: VP16 counter, RORg inh)
CCOC(=O)c1c(NC(=O)c2ccc(S(=O)(=O)N3CCC(C)CC3)cc2)sc2c1CCN(CC)C2	TDP1 cell CPT 13µM, TDP1 cell noCPT 21µM (no result: VP16 counter, RORg inh)
COc1ccccc1-c1oc2ccccc2c1C#CC1(N)CCCCC1	TDP1 cell CPT 16µM, TDP1 cell noCPT 15µM (no result: VP16 counter, RORg inh)
NC(=O)NNc1ncc(C(F)(F)F)cc1Cl	none
COc1ccc(C2Nc3ccccc3C(=O)N2NS(=O)(=O)c2ccc(C)cc2)c(OC)c1 (centres undefined)	none
Cc1ccc(-c2nnn(CC(=O)N(CC(=O)NC3CCCC3)c3ccc(F)c(Cl)c3)n2)o1	TDP1 cell CPT inconclusive, VP16 counter inconclusive, TDP1 cell noCPT inconclusive, RORg inh inconclusive
Cc1ccc(-c2cc(-c3ccccc3)[nH]c(=S)c2C#N)cc1	VP16 counter inconclusive, RORg inh inconclusive
Cc1ccccc1OCC(O)CN1CCN(CCN2C(=O)c3cccc4cccc(c34)C2=O)CC1 (centres undefined)	TDP1 cell CPT inconclusive, TDP1 cell noCPT inconclusive
Cc1cc(C)c2nc(NC(=O)c3ccco3)sc2c1	VP16 counter 10µM, TDP1 cell noCPT inconclusive, RORg inh 4.47µM
O=C(c1ccc(NC(=S)Nc2ccc(Cl)c(Cl)c2)cc1)N1CCCC1	TDP1 cell CPT inconclusive, TDP1 cell noCPT inconclusive
CCN(CC)C(=O)c1ccc2c(=O)n(Cc3ccc4c(c3)OCO4)c(=S)[nH]c2c1	TDP1 cell CPT 15µM, VP16 counter inconclusive, TDP1 cell noCPT 21µM, RORg inh 11µM (no result: TDP1 inh)
O=C(NC(=S)Nc1cccc(Cl)c1N1CCOCC1)c1cccs1	TDP1 cell CPT inconclusive, VP16 counter 18µM, TDP1 cell noCPT 26µM, RORg inh 3.2µM
CC(=O)c1ccc(NC(=O)CSc2nc(N3CCOCC3)nc(N3CCOCC3)n2)cc1	none
COc1cc(OC)c(NC(=O)c2cn(C)c(=O)c3cc(OC)c(OC)cc23)cc1Cl	none (no result: VP16 counter, RORg inh)
COc1ccc(Nc2nc(N3CCOCC3)nc(N3CCOCC3)n2)cc1Cl	TDP1 cell CPT inconclusive, TDP1 cell noCPT 20.6µM, RORg inh inconclusive
Cc1cc(NC(=O)CSc2nc3ccccc3[nH]2)n(-c2ccccc2)n1	TDP1 cell CPT inconclusive, TDP1 cell noCPT inconclusive
O=C(Nc1ncc(Cc2cccc(Cl)c2)s1)C1=NCCN1	TDP1 cell CPT 16µM, VP16 counter 5µM, TDP1 cell noCPT inconclusive, RORg inh 2.5µM
C[C@@H]1[C@H]2[C@@H](O[C@@H]3O[C@H](CO)[C@@H](O)[C@H](O)[C@H]3O)OC=C(C(=O)O)[C@H]2C[C@@H]1O	TDP1 cell CPT 7.3µM, TDP1 cell noCPT 7.3µM (no result: VP16 counter, TDP1 inh, RORg inh)
O=C(NCC(c1ccc(F)cc1)N1CCOCC1)c1ccc(-c2ccccc2)cc1 (centres undefined)	TDP1 cell CPT 16.4µM, TDP1 cell noCPT inconclusive (no result: VP16 counter, RORg inh)
O=C(CSc1nnc(-c2ccncc2)n1CCc1ccccc1)NCc1ccccc1	none
CC1CC(C)(C)NC(=S)N1CCCC(=O)Nc1ccc(Br)cc1 (centres undefined)	TDP1 cell CPT inconclusive, VP16 counter inconclusive, TDP1 cell noCPT inconclusive, RORg inh 4µM
Cc1cccc(N(CC(=O)Nc2ccc(Br)cc2)S(C)(=O)=O)c1C	TDP1 cell CPT inconclusive, TDP1 cell noCPT 21µM (no result: VP16 counter, RORg inh)
Cc1ccc(C(C(=O)NCc2ccco2)N(Cc2ccco2)C(=O)CNC(=O)c2ccco2)cc1 (centres undefined)	none
Fc1ccccc1Cn1c(-c2ccccc2)nc2ccccc21	TDP1 cell CPT inconclusive, TDP1 cell noCPT 7.3µM (no result: VP16 counter, RORg inh)
CC(=O)N1CCC(C(=O)NCCOc2cccc(C)c2)CC1	none
